“And” between values parts separate entries of the source, which are not always exact repeats. Identical values can stand only once. Inconclusive results are not listed. A call without a number means that no potency is given here. Some structures have more than one record in an assay (separate samples or runs), and their calls can disagree. The source made the active and inactive calls. Calls follow the shape of the dose curve; as a rule, active = well fitted inhibition curve with a large enough effect in the repeat runs; inconclusive = weak or mixed curves; inactive = no such curve, though single readings can be large or run the other way.
Potency is read from the fitted curve at half-maximal effect.

Sequence of Cytochrome P450 3A4 (Homo sapiens) (P08684 whole entry, looked up): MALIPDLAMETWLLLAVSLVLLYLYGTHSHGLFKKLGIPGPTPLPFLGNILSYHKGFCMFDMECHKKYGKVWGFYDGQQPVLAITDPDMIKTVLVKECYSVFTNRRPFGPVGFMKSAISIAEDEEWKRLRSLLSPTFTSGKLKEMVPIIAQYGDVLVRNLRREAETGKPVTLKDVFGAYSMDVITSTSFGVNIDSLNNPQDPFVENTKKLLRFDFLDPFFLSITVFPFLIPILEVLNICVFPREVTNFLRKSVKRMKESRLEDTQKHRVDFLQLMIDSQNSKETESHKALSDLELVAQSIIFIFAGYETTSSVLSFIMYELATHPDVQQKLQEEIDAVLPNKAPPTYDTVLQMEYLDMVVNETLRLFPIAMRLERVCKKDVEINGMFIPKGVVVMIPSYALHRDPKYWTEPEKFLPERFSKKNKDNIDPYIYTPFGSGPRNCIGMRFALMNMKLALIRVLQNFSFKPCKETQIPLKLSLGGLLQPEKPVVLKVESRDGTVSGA

For the assay, the target named is Cytochrome P450 3A4 (Homo sapiens) (UniProt P08684). The assay can be described thus: Cytochrome P450 Family 3 Subfamily A Member 4 (CYP3A4) small molecule antagonists: luciferase reporter qHTS assay (AID 1671201). Also: nearly all actives have a fitted effect of over 50% in size. To be noted: P450-Glo CYP3A4 enzyme, luciferin luminescence, 1 h; series mostly up to 115 µM; activity change, negative = inhibition: at the top concentration. From the text:
National Center for Advancing Translational Sciences [NCATS]
U.S. Environmental Protection Agency [EPA]
National Institutes of Environmental Health Sciences [NIEHS]
National Toxicology Program [NTP]
U.S. Food and Drug Administration [FDA]
Cytochrome P450 (CYP) enzymes are membrane-bound hemeproteins that play a key role in metabolism of drugs and xenobiotics. Evaluation of the effect of chemicals on CYP isozymes is useful to minimize the adverse drug reactions and toxicities in drug development process. Tox21 chemicals were tested for their effect on CYP enzyme activities by using P450-Glo (TM) screening systems (Promega Corporation, Madison, WI). These systems provide a luminescent method containing proluciferin substrates and are converted to luciferin products by CYP isozymes. The luciferin products formed are detected with a luciferin detection reagent, and the amount of light produced is proportional to CYP activity. P450-Glo (TM) CYP3A4 screening system (Catalog. No. V9910) was used to detect the compounds that interfere in CYP3A4 activity. The positive control compound used for CYP3A4 assay is ketoconazole (Sigma-Aldrich, St. Louis, MO).
Tox21 Assay Protocol Summary:
Two ul of enzyme-substrate mix was dispensed into medium binding white/solid 1536-well plates (Greiner Bio-One North America Inc., Monroe, NC) using a BioRaptr Flying Reagent Dispenser (FRD, Beckman Coulter, Brea, CA). Compounds dissolved in DMSO and positive control (ketoconazole) were transferred to the assay plates at 23 nl using a Pintool station (Wako, San Diego, CA). The assay plates were incubated at room temperature for 10 min. Then 2 ul of NADPH regeneration solution was added to each well of the assay plates using an FRD and incubated at room temperature for 1 h. The reaction was stopped by adding 4 ul of detection reagent using an FRD and after 20 min incubation at room temperature the luminescence signal was measured using a ViewLux plate reader (Perkin Elmer, Shelton, CT). Data were expressed as relative luminescence units.
Background: A reporter such as luciferase makes a cellular process visible.
`N[C@@H](Cc1c[nH]c2ccccc12)C(=O)O`: the Potency result is “inactive”.

As for `C=CC(=O)NC(C)(C)CS(=O)(=O)O`, the Potency result was “inactive”.

With `CCOCCO`, the Potency entry is “inactive”. Same read-out and setting: to `CC(=O)c1ccc(S(=O)(=O)NC(=O)NC2CCCCC2)cc1` belongs “inactive”; to `CC1(C)O[C@@H]2[C@@H](CO[C@@]3(COS(N)(=O)=O)OC(C)(C)O[C@@H]23)O1`, “inactive”; to `COc1ccccc1NC(=O)CC(C)=O`, 63.3 µM (active).

As to `NC(N)=NC(N)=NCCc1ccccc1`, the Potency result is “inactive”.

In the case of `CCN(CC)CCOC(=O)c1ccc(N)cc1`, the Potency result is “inactive”. On the same count and under the same terms, to `CC(O)COc1ccccc1` (stereo not given) belongs “inactive”. The same measure, in the same setting: to `CC(C)CC(C)CC(O)CC(C)C` (stereo not given) belongs “inactive”.

Consider `CCn1cc(C(=O)O)c(=O)c2ccc(C)nc21`, for which the Potency entry is “inactive”. On to `NCCNc1cccc2ccccc12`, for which the Potency was 31.7 µM (active) and inactive. As for `NC(=O)OCC(COC(N)=O)c1ccccc1`, the Potency entry is “inactive”.

In the case of `CC(=O)Oc1ccccc1C(=O)O`, the Potency entry was “inactive”. As to `CCCCC/C(C=O)=C\c1ccccc1`, the Potency entry was “inactive”. As to `COc1ccc(O)cc1`, the Potency result is “inactive”. For the molecule `COCC(C)N` (stereo not given), the Potency result was “inactive”. For the molecule `CN(C)Cc1cc(CN(C)C)c(O)c(CN(C)C)c1`, the “activity change, negative = inhibition” value is -7.57% (inactive). On to `COC(=O)C1CCC(C(=O)OC)CC1` (stereo not given), for which the Potency result is “inactive”. Still for that read-out and setting: to `C1CNCCN1` belongs “inactive”.

Take `O=c1cc[nH]c(=O)[nH]1`: the Potency result is “inactive”. Same read-out and setting: the same measure for `CC1=NN(c2ccccc2)C(=O)C1`: “inactive”.

For `Cc1c(N(C)CS(=O)(=O)O)c(=O)n(-c2ccccc2)n1C`, the Potency entry is “inactive”. `OCCCc1ccccc1`: the Potency entry is “inactive”. On the same count and under the same terms, the same measure for `CCCCOC(=O)CCCCCCCCC(=O)OCCCC`: “inactive”.

For the molecule `NC(=O)N1c2ccccc2C=Cc2ccccc21`, the Potency entry was “inactive”.

Take `CC(C)(C)NCC(O)c1ccc(O)c(CO)c1` (stereo not given): the Potency entry was “inactive”.

For the molecule `C=C(C)C(N)=O`, the Potency result was “inactive”. `CCCCCCCC(=O)OCC(O)CO` (stereo not given): the Potency result was “inactive”. On to `CC1=C(/C=C/C(C)=C/C=C/C(C)=C/C(=O)O)C(C)(C)CCC1`, for which the Potency was 35.6 µM (active) and 28.2 µM (active). For `Cc1cccc(Nc2cc(Cl)nc(SCC(=O)O)n2)c1C`, the Potency entry is “inactive”. Consider `CC(=O)/C=C/C1=C(C)CCCC1(C)C`, for which the Potency is 35.6 µM (active).

`Cc1c(N(C)C)c(=O)n(-c2ccccc2)n1C`: the Potency entry was “inactive”. `CCCCOCCOCCOC(C)=O`: the Potency result is “inactive”. With `CCN1CCCC1=O`, the “activity change, negative = inhibition” value is 10.3% [at 52.9 µM] (inactive).

As for `CCCCCCCCCCCCCCCCCC(=O)OCC(O)CO` (stereo not given), the Potency entry was “inactive”. Same read-out and setting: the same measure for `COC(=O)c1ccc(O)cc1`: “inactive”. As for `COc1ccccc1O`, the Potency entry was “inactive”. Turning to `CCCCCCCCCCCCCC(=O)OC(C)C`, the Potency result is “inactive”.

As for `C=C(C)OC(C)=O`, the Potency entry is “inactive”.

(Values after PubChem BioAssay (Tox21).)
